Results: PubChem BioAssay AID588590 (National Center for Advancing Translational Sciences (NCATS), 2011)
About 4,000 (1%) of roughly 390,000 compounds were called active. Roughly 7% stayed inconclusive and do not appear here. The entries come from a sample that favours actives as a whole. Unmarked numbers belong to inactive results. The call rests on the fitted dose curve; in most records, active means well fitted inhibition curve with a large enough effect; inconclusive means small, poorly fitted or top-dose-only effect, or another doubt; inactive means no such curve, though single readings can be large or run the other way.

molecular target: DNA polymerase iota (Homo sapiens) (UniProt Q9UNA4); experiment: qHTS for Inhibitors of Polymerase Iota; conditions: Pol iota fluorescent replication assay, 10 min; series mostly up to 115 µM; activity, negative = inhibition: at the top concentration
Outline: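 Fluorescent replication assay read twice, at 0 min and 10 min after adding 50 nM (final) substrate. Enzyme (10 nM) and compounds were first incubated 15 min at room temperature; enzyme-free buffer wells were negative controls.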
Potency means the concentration at half of the fitted maximal effect.

Sequence of DNA polymerase iota (Homo sapiens) (Q9UNA4 whole entry, looked up): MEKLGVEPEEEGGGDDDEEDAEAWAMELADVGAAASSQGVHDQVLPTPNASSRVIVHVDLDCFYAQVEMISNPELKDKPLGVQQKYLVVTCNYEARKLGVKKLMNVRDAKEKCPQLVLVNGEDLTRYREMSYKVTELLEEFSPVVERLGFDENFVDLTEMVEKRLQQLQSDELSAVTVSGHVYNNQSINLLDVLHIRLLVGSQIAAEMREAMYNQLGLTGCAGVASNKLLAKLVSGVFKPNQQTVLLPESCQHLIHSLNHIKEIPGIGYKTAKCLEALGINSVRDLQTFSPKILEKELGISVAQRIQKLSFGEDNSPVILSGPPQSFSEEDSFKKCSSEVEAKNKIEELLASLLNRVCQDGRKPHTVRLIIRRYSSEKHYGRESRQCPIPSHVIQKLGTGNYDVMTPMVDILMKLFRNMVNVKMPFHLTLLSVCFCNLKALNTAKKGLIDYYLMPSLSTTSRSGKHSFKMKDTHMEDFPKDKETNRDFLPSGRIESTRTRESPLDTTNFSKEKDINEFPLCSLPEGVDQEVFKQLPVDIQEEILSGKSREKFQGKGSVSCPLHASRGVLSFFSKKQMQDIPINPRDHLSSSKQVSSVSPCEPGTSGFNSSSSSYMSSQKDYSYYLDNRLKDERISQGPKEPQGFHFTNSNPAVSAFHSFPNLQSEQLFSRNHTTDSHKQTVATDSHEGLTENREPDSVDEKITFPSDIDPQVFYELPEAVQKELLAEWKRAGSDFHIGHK

Question: O=C(NCCc1ccccn1)c1cc(-c2ccc(Cl)cc2)nc2ccccc12 was tested. Which “activity, negative = inhibition” value did it give?
Answer: -7.04%

Question: With COc1ccc(N2CCN(Cc3nc4c(c(=O)[nH]c(=O)n4C)n3Cc3ccc(Cl)cc3)CC2)cc1 as the compound, how does the “activity, negative = inhibition” value read?
Answer: 25.9%

Question: For COc1ccc(CNC(=O)Cc2coc3ccc(C(C)C)cc23)cc1, which “activity, negative = inhibition” value is on record?
Answer: -11.3%

Question: With CC(Nc1ccc(-c2nc(-c3ccco3)no2)cc1[N+](=O)[O-])c1ccccc1 (centres undefined) as the compound, how does the Potency read?
Answer: 70.8 µM (active)

Question: With Oc1ccc(-c2nc3ccc(Cl)cn3c2Nc2ccc3c(c2)OCO3)cc1 as the compound, how does the “activity, negative = inhibition” value read?
Answer: -2.69%

Question: How did the “activity, negative = inhibition” value turn out when COc1ccccc1NC(=O)Cn1cnc2ccc(S(=O)(=O)N3CCC(C)CC3)cc2c1=O was run?
Answer: 2.42%

Question: For CCOc1ccc(NC(=O)c2ccc(NC(=O)CN3C(=O)C(=O)N(CC(C)C)C3=O)cc2)cc1, which “activity, negative = inhibition” value is on record?
Answer: 21.4%

Question: With CSc1cccc(NC(=O)CN2C(=O)CCc3cc(S(=O)(=O)N4CCCCC4)ccc32)c1 as the compound, how does the “activity, negative = inhibition” value read?
Answer: -12.3%

Question: Which “activity, negative = inhibition” value does the source give for Cc1ccc(-n2ncc3c(=O)n(Cc4cccc(C(F)(F)F)c4)cnc32)cc1C here?
Answer: 2.4%

Question: For Fc1ccc(CN2CCc3nc(Nc4ccccc4)ncc3C2)cc1F, which “activity, negative = inhibition” value is on record?
Answer: 8.9%

Question: Which “activity, negative = inhibition” value does the source give for O=C(CSCc1cnn(-c2ccccc2)c1-n1cccc1)NCc1ccccc1Br here?
Answer: 20.1%

Question: CN(C)c1cccc2ccccc12 was tested. Which “activity, negative = inhibition” value did it give?
Answer: 14.8%

Question: CC(C)C(=O)Nc1c2c(nn1-c1ccccc1)CSC2 was tested. Which “activity, negative = inhibition” value did it give?
Answer: 10.4%

Question: Cc1cc(C)cc(OCC(=O)Nc2c(C(=O)c3ccccc3)oc3ccccc23)c1 was tested. Which “activity, negative = inhibition” value did it give?
Answer: 13.4%

Question: For COc1ccc(CNC(=O)CCC(=O)Nc2nnc(C(C)C)s2)cc1, which “activity, negative = inhibition” value is on record?
Answer: 39.1%

Question: With NC(=O)C[n+]1cccc(C(N)=O)c1 as the compound, how does the “activity, negative = inhibition” value read?
Answer: 24.1%

Question: Which “activity, negative = inhibition” value does the source give for CCc1ccc(NC(=O)Cn2nnc(C(=O)NCc3ccc4c(c3)OCO4)c2N)cc1 here?
Answer: -19.8%

Question: With Cc1nn(C)c2c1c(C(F)(F)F)cc(=O)n2C(C)C(=O)NCc1ccc(Cl)cc1 (centres undefined) as the compound, how does the “activity, negative = inhibition” value read?
Answer: -26.1%

Question: CCCS(=O)(=O)Nc1cccc(-c2cn3ccsc3n2)c1 was tested. Which “activity, negative = inhibition” value did it give?
Answer: 0.928%

Question: For O=c1ccc2c(-c3ccccc3S(=O)(=O)O)c3ccc(O)c(O)c3oc-2c1O, which Potency is on record?
Answer: 1.12 µM (active)

Question: CCN(CC)CCNC(=O)CN1N=C(c2ccc(OC)cc2)CCC1=O was tested. Which “activity, negative = inhibition” value did it give?
Answer: 1.32%

Question: For CCNC(=O)CC1C(=O)N(c2ccc(F)cc2)C(=O)N1Cc1ccc(C)cc1 (centres undefined), which “activity, negative = inhibition” value is on record?
Answer: 23.2%

Question: O=C(O)C1CCN(C(=O)OCc2ccccc2)CC1 was tested. Which “activity, negative = inhibition” value did it give?
Answer: 6.85%

Question: How did the “activity, negative = inhibition” value turn out when CCOc1ccc(C(=O)/C=C/c2cn(CC(O)CN3CCCCCC3)c3ccccc23)cc1 (centres undefined) was run?
Answer: -23.7%

Question: With Cn1c(=O)sc2cc(NS(=O)(=O)c3ccc(C(C)(C)C)cc3)ccc21 as the compound, how does the “activity, negative = inhibition” value read?
Answer: 20.1%

Question: CN(CCOc1ccccc1)C(=O)c1cc(-c2ccco2)nc2ccccc12 was tested. Which Potency did it give?
Answer: 22.4 µM (active)

Question: O=C(CCNC(=O)c1ccccc1Cl)NN=Cc1ccco1 was tested. Which “activity, negative = inhibition” value did it give?
Answer: 29.4%

Question: For Cc1ccc(NC(=O)COc2ccc(/C=N\NC(=O)c3cccnc3)cc2)cc1C, which Potency is on record?
Answer: 22.4 µM (active)

Question: With Cc1nn2c(=O)cc(COC(=O)c3ccccc3NC(=O)COc3ccccc3C)nc2s1 as the compound, how does the “activity, negative = inhibition” value read?
Answer: -2.78%

Question: How did the “activity, negative = inhibition” value turn out when CCOc1ccc(CCNC(=O)c2csc3c2CCCCC3)cc1 was run?
Answer: -5.36%

Question: O=C(COC(=O)c1ccccc1OCCOc1ccccc1)Nc1cccc(Br)c1 was tested. Which “activity, negative = inhibition” value did it give?
Answer: -0.106%

Question: With Oc1cc(O)c2c(c1)OC(c1ccc(O)c(O)c1)C(O)C2 (centres undefined) as the compound, how does the Potency read?
Answer: 79.4 µM (active)

Question: Cc1cccc(C(C)C)c1NC(=O)C(NS(=O)(=O)c1cccc2nsnc12)c1ccccc1 (centres undefined) was tested. Which “activity, negative = inhibition” value did it give?
Answer: 14.3%

Question: Which “activity, negative = inhibition” value does the source give for CCc1ccc(N2CC(C(=O)N3CCCCCC3)CC2=O)cc1 (centres undefined) here?
Answer: -6.39%

Question: For Oc1ccc(N=Cc2sc3ccccc3c2Cl)cc1, which Potency is on record?
Answer: 8.91 µM (active)

Question: For COc1ccccc1C(=O)OCc1cc(=O)n2nc(-c3cccs3)sc2n1, which Potency is on record?
Answer: 79.4 µM (active)

Question: Which “activity, negative = inhibition” value does the source give for CCOc1ccc(NC(=O)CCNC(=O)c2ccc(Br)cc2)cc1 here?
Answer: 16.3%

Question: For Cc1ccc(CN(C(=O)COc2ccc(Cl)cc2C)C2CCS(=O)(=O)C2)o1 (centres undefined), which “activity, negative = inhibition” value is on record?
Answer: -3.04%

Question: How did the “activity, negative = inhibition” value turn out when CCOc1ccc(S(=O)(=O)Nc2ccc3oc4c(c3c2)CC(C)CC4)cc1 (centres undefined) was run?
Answer: 8.03%

Question: With CCc1nn(CC(=O)N2CCN(CC)CC2)c(=O)c2cccn12 as the compound, how does the “activity, negative = inhibition” value read?
Answer: -19.7%

Question: With CC(C)c1ccc(NC(=S)NNc2ccc(Cl)c(C(=O)O)c2)cc1 as the compound, how does the Potency read?
Answer: 11.2 µM (active)

Question: For O=C(CCl)Nc1ccc(Sc2ccc(NC(=O)CCl)cc2)cc1, which Potency is on record?
Answer: 39.8 µM (active)

Question: For Cc1cc(=O)n2[nH]c(-c3sccc3-n3c(C)ccc3C)cc2n1, which Potency is on record?
Answer: 20 µM (active)

Question: With CC(=O)Nc1ccc(S(=O)(=O)NC2(C(F)(F)F)C(=O)Nc3c2c(=O)[nH]c(=O)n3Cc2ccccc2)cc1 (centres undefined) as the compound, how does the “activity, negative = inhibition” value read?
Answer: 13%

Question: COc1ccc(S(=O)(=O)N(CC(=O)NCc2ccco2)c2ccc(F)cc2)cc1 was tested. Which “activity, negative = inhibition” value did it give?
Answer: 95%

Question: With O=C(Nc1cccc(-c2nc3ccccc3o2)c1)c1cccc(Br)c1 as the compound, how does the “activity, negative = inhibition” value read?
Answer: 7.05%

Question: Cc1ccc(CN(C(=O)c2ccccc2[N+](=O)[O-])c2ccccn2)cc1 was tested. Which “activity, negative = inhibition” value did it give?
Answer: 8.51%

Question: With COc1ccc(CCn2c3c(c(=O)[nH]c2=S)CN(C(C)C)CN3)cc1OC as the compound, how does the “activity, negative = inhibition” value read?
Answer: 32.6%

Question: How did the “activity, negative = inhibition” value turn out when CCc1ccc(NC(=O)CN2C(=O)C(c3ccccc3)=NC23CCCCCC3)cc1 was run?
Answer: -2.09%
